Data from the supplement of paper PMC7411054.

Tests used:
Details in all cases: treatment time: 24 h
[1] = system: A549-GM130-SQSTM1; experiment: lowest phenotypically active concentration; higher = less potent
Method in brief: (§1)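 Live-cell features were measured per well and normalised to solvent control wells after fifteen gene-edited A549, HepG2 and WPMY1 reporter lines had been treated for 24 h at 0.3, 1, 3 or 9 µM in four wells each. A condition was deviating when ≥3 of 4 wells sat beyond the 95th percentile of control Euclidean distances. It was reproducible when the median replicate Pearson correlation exceeded the 95th percentile of non-replicates. Phenotypic activity demanded both.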

[2] = system: A549-ACTB-RAB5A; experiment: phenotypically active (imaging signature differs from DMSO and reproducible) at any of 0.3-9 uM (binary (1 = active, 0 = inactive)); higher = active
Method in brief: as §1

[3] = system: A549-CANX-COX4; experiment: as above
Method in brief: as §1

[4] = system: A549-GM130-SQSTM1; experiment: as above
Method in brief: as §1

[5] = system: A549-TP53BP1-CLTA; experiment: as above
Method in brief: as §1

[6] = system: A549-TUBA1B-RELA; experiment: as above
Method in brief: as §1

[7] = system: HepG2-ACTB-RAB5A; experiment: as above
Method in brief: as §1

[8] = system: HepG2-CANX-COX4; experiment: as above
Method in brief: as §1

[9] = system: HepG2-GM130-SQSTM1; experiment: as above
Method in brief: as §1

[10] = system: HepG2-TP53BP1-CLTA; experiment: as above
Method in brief: as §1

[11] = system: HepG2-TUBA1B-RELA; experiment: as above
Method in brief: as §1

[12] = system: WPMY1-ACTB-RAB5A; experiment: as above
Method in brief: as §1

[13] = system: WPMY1-CANX-COX4; experiment: as above
Method in brief: as §1

[14] = system: WPMY1-GM130-SQSTM1; experiment: as above
Method in brief: as §1

[15] = system: WPMY1-TP53BP1-CLTA; experiment: as above
Method in brief: as §1

[16] = system: WPMY1-TUBA1B-RELA; experiment: as above
Method in brief: as §1

O=C(COc1cccc2c(=O)[nH]ccc12)c1ccccc1
active: phenotypically active [4] 1
inactive: phenotypically active [2] 0 | phenotypically active [3] 0 | phenotypically active [5] 0 | phenotypically active [6] 0 | phenotypically active [7] 0 | phenotypically active [8] 0 | phenotypically active [9] 0 | phenotypically active [10] 0 | phenotypically active [11] 0 | phenotypically active [12] 0 | phenotypically active [13] 0 | phenotypically active [14] 0 | phenotypically active [15] 0 | phenotypically active [16] 0
9 µM: lowest phenotypically active concentration [1]

COc1ccc(CCc2nc3c(C)c(-c4c(C)noc4C)c(C)cc3n2CCN2CCOCC2)cc1
active: phenotypically active [4] 1
inactive: phenotypically active [2] 0 | phenotypically active [3] 0 | phenotypically active [5] 0 | phenotypically active [6] 0 | phenotypically active [7] 0 | phenotypically active [8] 0 | phenotypically active [9] 0 | phenotypically active [10] 0 | phenotypically active [11] 0 | phenotypically active [12] 0 | phenotypically active [13] 0 | phenotypically active [14] 0 | phenotypically active [15] 0 | phenotypically active [16] 0
9 µM: lowest phenotypically active concentration [1]

CC(C)(C(=O)c1cccnc1)c1cccnc1 [metyrapone]
active: phenotypically active [4] 1
9 µM: lowest phenotypically active concentration [1]
inactive: phenotypically active [2] 0 | phenotypically active [3] 0 | phenotypically active [5] 0 | phenotypically active [6] 0 | phenotypically active [7] 0 | phenotypically active [8] 0 | phenotypically active [9] 0 | phenotypically active [10] 0 | phenotypically active [11] 0 | phenotypically active [12] 0 | phenotypically active [13] 0 | phenotypically active [14] 0 | phenotypically active [15] 0 | phenotypically active [16] 0
